SARS PLpro yeast: qHTS of Yeast-based Assay for SARS-CoV PLP. S. cerevisiae expressing SARS-CoV PLpro, growth rescue. Potency, µM (titrated, usually from 32.9 µM), for inactives: at the top dose activity, positive = growth rescue, actives largely listed as activators. 330,000 tested, 0.19% active; calls by dose curve; further: 0% is about no effect; nearly all actives have a fitted effect of over 55% in size
Sm TGR block: qHTS Assay for the Inhibitors of Schistosoma Mansoni Peroxiredoxins. AID 485364, 2010. Potency, µM (titrated, usually from 114 µM), without a hit: at the top dose activity change, negative = inhibition, actives largely listed as inhibitors. purified TGR, DTNB reduction, TNB absorbance 405 nm. Schistosoma mansoni thioredoxin glutathione reductase (TGR), Q962Y6. 360,000 tested, 3% active; further: on the % scale 0 is the no-effect control and ±100 the full control effect; nearly all actives have a fitted effect of over 60% in size
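Kinetic colorimetric format: TGR-catalysed, NADPH-driven DTNB reduction monitored via TNB absorbance. Enzyme dispensed at 20 nM; compound exposure 15 min at room temperature before reaction start.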
Pf growth 96h: Primary qHTS for delayed death inhibitors of the malarial parasite plastid, 96 hour incubation | P. falciparum luciferase reporter growth, 96 h | Potency, µM (highest dose often 28.7 µM), inactives show top-dose activity change, negative = inhibition, actives largely listed as inhibitors | 320,000 tested, 6.9% active; further: on the % scale 0 is the no-effect control and ±100 the full control effect
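Cell-based qHTS: luciferase-tagged P. falciparum in erythrocytes (2% hematocrit, 0.05% parasitemia final) incubated with compounds for 96 hours, 37 C, 5% CO2; luciferase detection reagent then added and luminescence measured.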
Pf growth 48h: Primary qHTS for delayed death inhibitors of the malarial parasite plastid, 48 hour incubation. P. falciparum luciferase growth in erythrocytes, 48 h. Potency, µM (doses to about 28.7 µM), without a hit: top-dose activity change, negative = inhibition, hits mostly inhibitors. 310,000 tested, 5.9% active; further: on the % scale 0 is the no-effect control and ±100 the full control effect
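Luminescence readout; reporter = integrated firefly luciferase in P. falciparum. RBC culture at 2% hematocrit, 0.1% parasitemia final, 37 C/5% CO2; decreased signal taken as growth inhibition.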
* marks the source's active call; other numbers are inactive results. In the library only some 12% were active in any assay of this set; here they are far more common. Unless noted, the call rests on the fitted dose curve; in most records, active means well fitted curve in the direction sought with a large enough effect; inconclusive means small, poorly fitted or top-dose-only effect, or another doubt; inactive means no such curve, though single readings can be large; an effect the other way counts as inactive or inconclusive. Potency means the concentration at half of the fitted maximal effect.

What do the screens show for `CC(O)CNCc1ccc(-c2ccccc2)cc1` (stereo unspecified)?
SARS PLpro yeast: -7%; Sm TGR block: 3%; Pf growth 96h: -11%; Pf growth 48h: -5%

What do the screens show for `Cc1cc(C)c(C#N)c(N2CCCC(C(N)=O)C2)n1` (stereo unspecified)?
SARS PLpro yeast: 13%; Sm TGR block: 0%; Pf growth 96h: 12µM*; Pf growth 48h: -15%

How did CCC/C=C/C=C/C(=O)OC1/C(=C/C(=O)OC)CC2CC(C(C)O)OC(=O)CC(O)CC3CC(OC(C)=O)C(C)(C)C(O)(CC4C/C(=C/C(=O)OC)CC(/C=C\C(C)(C)C1(O)O2)O4)O3 (stereo unspecified) do in these assays?
Pf growth 96h: 1.5µM*; Pf growth 48h: 3.8µM*

How did Fc1ccc(CNc2nc3c(-c4ccc(F)cc4)nnn3c3ccccc23)cc1 do in these assays?
Sm TGR block: -1%

How did COc1cc(NC(=O)c2ccc3c(c2)OCCO3)ccc1NC(=O)c1ccco1 do in these assays?
SARS PLpro yeast: 1%; Sm TGR block: -11%; Pf growth 96h: 2.3µM*; Pf growth 48h: 60%

Results for NC(=O)CC(NC(=O)Cc1cccc2ccccc12)c1ccc(NCCCN2CCCC2=O)c([N+](=O)[O-])c1 (stereo unspecified) ?
SARS PLpro yeast: -10%; Sm TGR block: -15%; Pf growth 96h: inconclusive; Pf growth 48h: inconclusive

How did COc1ccc(NC(=O)C2CCN(C(=O)[C@@H]3Cc4ccccc4CN3C(=O)OC(C)(C)C)CC2)cc1 do in these assays?
SARS PLpro yeast: 0%; Sm TGR block: -12%; Pf growth 96h: inconclusive; Pf growth 48h: inconclusive

What do the screens show for `O=C(c1cc(C2CC2)nn1-c1ccccc1)N1CCN(S(=O)(=O)c2ccccc2)CC1`?
SARS PLpro yeast: -17%; Sm TGR block: -7%; Pf growth 96h: inconclusive; Pf growth 48h: 15µM*

What do the screens show for `Cc1cccc(C(=O)N[C@H](C(=O)NCCc2ccc(Cl)cc2)C(C)C)c1`?
SARS PLpro yeast: 7%; Sm TGR block: -2%; Pf growth 96h: 10%; Pf growth 48h: 2%

What do the screens show for `COc1ccc(N(C(=O)c2ccncc2)S(=O)(=O)c2ccc(Cl)cc2)cc1`?
SARS PLpro yeast: -22%; Sm TGR block: 20µM*; Pf growth 96h: inconclusive; Pf growth 48h: 25%

What do the screens show for `CCCCn1c(N)c(N(CC(C)C)C(=O)C2CCN(c3ncnc4sc(C)c(C)c34)CC2)c(=O)[nH]c1=O`?
SARS PLpro yeast: 5%; Sm TGR block: 1%; Pf growth 96h: 2.9µM*; Pf growth 48h: 5.2µM*

How did CN(C)c1ccc(/C=N/n2c(C3CCCCC3)n[nH]c2=S)cc1 do in these assays?
SARS PLpro yeast: -1%; Sm TGR block: 7%; Pf growth 96h: inconclusive; Pf growth 48h: inconclusive

What do the screens show for `CCN(CC)CCNc1c2c(c(C#N)c3nc4ccccc4n13)CCCC2`?
SARS PLpro yeast: -33%; Sm TGR block: 0%; Pf growth 48h: 10µM*

What do the screens show for `COc1ccc(OC)c(S(=O)(=O)N2CCN(C(=O)c3cc(C4CC4)nn3-c3ccccc3)CC2)c1`?
SARS PLpro yeast: -6%; Sm TGR block: -2%; Pf growth 96h: 9.3µM*; Pf growth 48h: inconclusive

What do the screens show for `O=C(CCCn1nnnc1CN1CCOCC1)N1CCC(c2ccc(F)cc2)C1` (stereo unspecified)?
SARS PLpro yeast: 5%; Sm TGR block: -36%; Pf growth 96h: 7.4µM*; Pf growth 48h: -36%

How did Cc1ccccc1NC(=O)c1cc(S(=O)(=O)N2CCOCC2)ccc1F do in these assays?
SARS PLpro yeast: -3%; Sm TGR block: -27%; Pf growth 96h: -1%; Pf growth 48h: -2%

Results for Cc1ccc2c(=O)cc(CSc3ncn[nH]3)[nH]c2c1C ?
Sm TGR block: 2%

What do the screens show for `C=CCNc1nc(N2CCCC2)nc2ccccc12`?
SARS PLpro yeast: -4%; Sm TGR block: -5%; Pf growth 48h: 5.2µM*

What do the screens show for `O=C(NCc1ccccc1)C(=O)NCC(c1cccs1)S(=O)(=O)c1ccccc1` (stereo unspecified)?
Sm TGR block: 2%

How did CCOc1cc(C(=S)N2CCOCC2)ccc1OS(=O)(=O)c1ccccc1[N+](=O)[O-] do in these assays?
SARS PLpro yeast: -14%; Sm TGR block: 0%; Pf growth 96h: 5.9µM*; Pf growth 48h: inconclusive

What do the screens show for `CCc1nnc(NC(=O)CN2CCN(Cc3ccccc3C)CC2)s1`?
SARS PLpro yeast: 14%; Sm TGR block: 0%; Pf growth 96h: -26%; Pf growth 48h: 0%
